Rows were chosen to be rich in hits. Some 3.3% of all compounds tested hit in one or more screens of this group.
Vaccinia mCherry – vaccinia inhibition (mCherry reporter); Potency, µM (top dose mostly 36.5 µM), usual class: inhibitors; 310,000 tested, 0.63% active; Vaccinia virus mCherry reporter infection, fluorescence; calls by dose curve; tested in A549 cells; further: nearly all actives have a fitted effect of over 35% in size
HCV inhibitor – HCV inhibition; Huh7.5.1 HCVcc-Cre infection, luciferase reporter, 44 h; Potency, µM (top dose mostly 41.8 µM), actives largely listed as inhibitors; 340,000 tested, 3.4% active; active means well fitted inhibition curve with a large enough effect; inconclusive means small, poorly fitted or top-dose-only effect, or another doubt; inactive means no such curve, though single readings can be large or run the other way
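Reporter virus HCVcc-Cre (~0.5 moi) infects cells exposed to compound; seeding density 1,000 cells/well with 4 h settling beforehand. Luminescence, 15 sec read, taken 44 h post-infection following a 15 min RT substrate incubation.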
VACV Venus inh – inhibitors of vaccinia virus (Venus reporter). Vaccinia virus Venus reporter expression, fluorescence. Potency, µM (doses to about 36.5 µM), actives largely listed as inhibitors. 330,000 tested, 0.46% active. AID 720580; calls by dose curve; tested in A549 cells; further: nearly all actives have a fitted effect of over 30% in size
Each line names hits and unclear results; the compound was inactive in the other large screens.

Cc1ccc(-c2csc(NC(=O)c3ccc(S(=O)(=O)N4CCc5ccccc54)cc3)n2)cc1	HCV inhibitor 4.5µM
COc1ccc(CC(=O)Nc2sc3c(c2C(=O)Nc2cccc(Cl)c2)CCCCC3)cc1	VACV Venus inh inconclusive (no result: HCV inhibitor)
Cc1ccc(Oc2c(C(F)(F)F)oc3c(CN4CCC(C)CC4)c(O)ccc3c2=O)cc1	none (no result: HCV inhibitor)
CCCCN1C[C@H](CO)Oc2cccc(F)c2S1(=O)=O	HCV inhibitor 0.56µM
CCOc1ccc(N(CC(=O)Nc2cccc(OC)c2)S(=O)(=O)c2c(C)noc2C)cc1	HCV inhibitor inconclusive
CC(=O)N1CCc2c(sc3c2c(=O)n(-c2ccc(C)cc2)c(=O)n3Cc2c(F)cccc2Cl)C1	none (no result: HCV inhibitor)
O=C(CN1CCC(c2nc3ccccc3s2)CC1)NCc1cccs1	HCV inhibitor 3.16µM, VACV Venus inh inconclusive
CCOc1cccc2sc(Nc3nc4ccc(NC(C)=O)cc4s3)nc12	HCV inhibitor 4.47µM, VACV Venus inh inconclusive
C=CCCC1CN(CCCC)S(=O)(=O)c2c(F)cccc2O1 (stereo not given)	none
C=C(C)[C@@H]1C2=CC(C(=O)OC)=C(C[C@@H](C(=C)C)[C@H]3O[C@H]3C3=C[C@H]1OC3=O)O2	VACV Venus inh inconclusive (no result: HCV inhibitor)
c1ccc2c(c1)[nH]c1cnccc12	HCV inhibitor inconclusive
Cc1ccc(S(=O)(=O)N2C[C@]3(O)C[C@@H]4C(=O)N(c5ccccc5)C(=O)[C@@H]4C[C@]3(OC(=O)NCc3ccccc3)C2)cc1	none (no result: HCV inhibitor)
CCOc1ccc(-c2ccc(/C=C3/C(=N)N4C(C)=CSC4=NC3=O)o2)c([N+](=O)[O-])c1	none
CCC(C)NC(=O)c1nc2c(nnn2Cc2ccccc2Cl)c(=O)[nH]1 (stereo not given)	none
COc1cc(Cl)c(C)cc1NC(=O)CN1CCN(C(=O)c2cccs2)CC1	none (no result: HCV inhibitor)
Cc1ncsc1CCC(=O)N1CCCC(c2nc(-c3ccncc3)ncc2-c2ccccc2)C1 (stereo not given)	none (no result: HCV inhibitor)
Cc1ccc2nc(N(CCCN(C)C)C(=O)c3ccco3)sc2c1	HCV inhibitor 10µM
COc1ccc(OC)c(N2Cc3cc(C)c(C)cc3C2)c1	HCV inhibitor 22.4µM
CC(=O)N1c2c(cc(Br)cc2S(=O)(=O)NCc2cccnc2)CC1C (stereo not given)	none (no result: Vaccinia mCherry, VACV Venus inh)
CCOC(=O)C1(Cc2ccccc2C(F)(F)F)CCN(Cc2ccc(COC)o2)CC1	HCV inhibitor 8.9µM
CCCCN(Cc1ccccc1)S(=O)(=O)c1cc(Br)cc2c1N(C(C)=O)C(C)C2 (stereo not given)	HCV inhibitor 5µM
COC(=O)[C@H](CC(C)C)NC(=O)Cn1cnc(C(=O)Nc2ccc(C)c(C)c2)n1	none
Cc1oc(-c2ccccc2Cl)nc1CN1CCCC1c1ccc(F)cc1 (stereo not given)	none (no result: Vaccinia mCherry, VACV Venus inh)
O=C(Nc1ccncc1)C1CC(=O)N(c2ccccc2)C1 (stereo not given)	none
Cc1cc2ncn(/N=C/c3ccc([N+](=O)[O-])s3)c2cc1C	Vaccinia mCherry inconclusive, HCV inhibitor 11µM, VACV Venus inh inconclusive
CN1CCN(c2cc(N3CCc4ccccc4C3)c(F)cc2[N+](=O)[O-])CC1	Vaccinia mCherry 10µM, HCV inhibitor inconclusive, VACV Venus inh inconclusive
CCOC(=O)C1(C)CCN1C(=O)c1oc2ccccc2c1C (stereo not given)	none (no result: HCV inhibitor)
CC(C)(CNC(=O)c1cnn(-c2nccc(-c3ccccc3F)n2)c1C1CC1)N1CCOCC1	none (no result: HCV inhibitor)
N#C/C(=C\c1ccccn1)c1ccccn1	Vaccinia mCherry 3.55µM, HCV inhibitor inconclusive, VACV Venus inh inconclusive
CCCN(Cc1cc2cc(C)ccc2[nH]c1=O)C(=O)c1cccc(Cl)c1	none (no result: HCV inhibitor)
COc1cc(-c2nc(-c3ccccc3)c(-c3cccs3)[nH]2)cc(OC)c1OC	HCV inhibitor 22µM (no result: Vaccinia mCherry, VACV Venus inh)
CN(Cc1ccco1)C(=O)CSc1nc(C2CC2)n(-c2ccccc2)n1	none
CN(C)c1ccc(/C=C(\C#N)c2ccccn2)cc1	HCV inhibitor inconclusive
COc1ccccc1CN1C[C@@H]2C[C@@H](C3=Cc4cc(Cl)ccc4OC3)N3CCC[C@@]23C1=O	HCV inhibitor 11µM (no result: Vaccinia mCherry, VACV Venus inh)
Cc1cc(NC(=O)CCC(=O)N(CC(=O)NC2CCCC2)c2ccc(Cl)c(Cl)c2)no1	none
Cc1ccc(N/C(N)=N/c2nc3c(c(=O)[nH]2)CCCC3)c(C)c1	none
CCC1(C2CCN(C(=O)c3ccccc3C(C)=O)CC2)NC(=O)N(CCc2scnc2C)C1=O (stereo not given)	none (no result: HCV inhibitor)
CCOC(=O)N1CCC(NC(=O)CS(=O)Cc2nc(-c3ccccc3C)oc2C)CC1 (stereo not given)	HCV inhibitor inconclusive
C(=C\c1sc(Nc2ccccc2)n[n+]1-c1ccccc1)/c1ccccc1	Vaccinia mCherry inconclusive, VACV Venus inh 8.9µM
COc1cc2c(cc1OC)CN(Cc1ccccc1)CC2	Vaccinia mCherry inconclusive
Cc1ccc(S(=O)(=O)N2c3ccccc3OCC2c2ccccc2)cc1 (stereo not given)	HCV inhibitor 35.5µM (no result: Vaccinia mCherry, VACV Venus inh)
CCOc1ccc(N(CC(=O)Nc2ccccc2OCC)S(=O)(=O)c2c(C)noc2C)cc1	HCV inhibitor 11µM (no result: Vaccinia mCherry, VACV Venus inh)
CC1(C)CCC(c2ccc(Cl)cc2)=C(CN2CCN(c3ccc(C(=O)NS(=O)(=O)c4ccc(N[C@H](CCN5CCOCC5)CSc5ccccc5)c(S(=O)(=O)C(F)(F)F)c4)cc3)CC2)C1	Vaccinia mCherry inconclusive, VACV Venus inh 10µM (no result: HCV inhibitor)
CCOC(=O)c1ccccc1NC(=O)c1cc2c(=O)oc3ccc(C)cc3c2s1	none (no result: HCV inhibitor)
O=C(NCc1ccccc1)C1c2ccccc2OCC(=O)N1Cc1ccc2c(c1)OCO2 (stereo not given)	none (no result: HCV inhibitor)
CN1C[C@@H]2C[C@@H](C3=Cc4cc(Cl)ccc4OC3)N3CCC[C@@]23C1=O	HCV inhibitor inconclusive
Cc1ccc(-c2cnc3ccccc3n2)cc1C	none (no result: Vaccinia mCherry, VACV Venus inh)
COc1ccc(C(c2nnnn2C2CCCC2)N2CCc3ccccc3C2)cc1OC (stereo not given)	none (no result: Vaccinia mCherry)
COC(=O)[C@]1(C)N[C@H](CN(C)C(=O)Nc2ccccc2)[C@@H]2C(=O)N(C)C(=O)[C@@H]21	none
CCC(=O)Nc1nc2ccc(NC(C)=O)cc2s1	none
CCc1ccc2nc(N(CCN(CC)CC)C(=O)c3ccco3)sc2c1	none (no result: HCV inhibitor)
Cc1ccc(CNC(=O)CN(c2ccc(C(C)C)cc2)S(=O)(=O)c2c(C)noc2C)cc1	none (no result: Vaccinia mCherry, VACV Venus inh)
COc1ccc(OC)c(C(c2nnnn2C2CCCC2)N2CCc3ccccc3C2)c1 (stereo not given)	HCV inhibitor 11µM, VACV Venus inh inconclusive (no result: Vaccinia mCherry)
COCC(=O)N1CCC2CC1c1c(-c3ccc(C(F)(F)F)cc3)cccc12 (stereo not given)	HCV inhibitor inconclusive
Nc1cc(N2CCCCC2)nc(N)[n+]1OS(=O)(=O)[O-]	none (no result: HCV inhibitor)
Cc1ccc(NC(=O)c2c(NC(=O)c3ccc(F)cc3)sc3c2CCCC3)cc1C	none (no result: HCV inhibitor)
Cc1c2cnccc2c(C)c2c1c1ccccc1n2CCOC(=O)c1ccccc1	none (no result: HCV inhibitor)
CC(NC(=O)c1cc(S(=O)(=O)N(C)C)ccc1Cl)c1ccc(-n2ccnc2)cc1 (stereo not given)	none
CCCCNC(=O)COC(=O)c1c2c(nc3ccccc13)CCC2	HCV inhibitor inconclusive
COc1ccc(S(=O)(=O)N2CCc3ccccc32)cc1C(=O)Nc1ccc(NC(C)=O)cc1	none (no result: Vaccinia mCherry, VACV Venus inh)
COc1ccc(-c2sc(Nc3ccccc3)n[n+]2-c2ccccc2)cc1Br	none
O=C(O)CSc1nnc(-c2ccc3c(c2)OCO3)o1	none
CN(C)c1ccc(-c2nc(-c3cccs3)c(-c3cccs3)[nH]2)cc1	none (no result: HCV inhibitor)
O=C(NCCc1ccccc1)c1ccc(NC(=O)C2CCC2)cc1	HCV inhibitor 0.631µM
CCOc1cccc2sc(NC(=O)CCS(=O)(=O)c3ccccc3)nc12	Vaccinia mCherry inconclusive, HCV inhibitor 22.4µM
CCc1ccc(NC(=O)CN2C(=O)CCSc3ccccc32)cc1	VACV Venus inh inconclusive (no result: HCV inhibitor)
COCCn1c(C)cc(O)c(C(c2ccccc2)N2CCN(CCO)CC2)c1=O (stereo not given)	none (no result: HCV inhibitor)

Screens (PubChem)
